Source: PubChem BioAssay (Tox21)
Activity calls are given as the source filed them. Entries that show only a call come without a potency. Unless noted, calls follow the shape of the dose curve; as a rule, active = well fitted curve in the direction sought with a large enough effect in the repeat runs; inconclusive = weak or mixed curves; inactive = no such curve, though single readings can be large; an effect the other way counts as inactive or inconclusive.

Experiments:
[1] = qHTS assay to test for compound auto fluorescence at 535 nm (green) in HEK293 cells (AID 720680)
[2] = qHTS assay to test for compound auto fluorescence at 460 nm (blue) in HEK293 cell free culture (AID 720681)
In short: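 Blue fluorescence (Ex 405/Em 460 nm, triamterene-equivalent) was read immediately after pin transfer of compound or DMSO into medium (DMEM, 10% FBS) without cells.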

[3] = qHTS assay to test for compound auto fluorescence at 535 nm (green) in HEK293 cell free culture (AID 720682)
In short: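 Compounds were pin-transferred into cell-free DMEM with 10% FBS, and green fluorescence was read at excitation 485 nm and emission 535 nm. Intensities were expressed as fluorescein-equivalent values.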

[4] = qHTS assay to test for compound auto fluorescence at 590 nm (red) in HEK293 cell free culture (AID 720683)
In short: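 Red-channel autofluorescence of compounds in culture medium (DMEM, 10% FBS), no cells, measured at 540/590 nm. Rose Bengal sodium is the reference fluorophore for equivalence.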

[5] = qHTS assay to test for compound auto fluorescence at 590 nm (red) in HepG2 cell free culture (AID 720684)
In short: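 Steps: dispense MEM/10% FBS medium, no cells; pin compound or DMSO vehicle; read red channel, Ex/Em 540/590 nm. Output given as Rose Bengal sodium equivalents.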

[6] = qHTS assay to test for compound auto fluorescence at 460 nm (blue) in HepG2 cell free culture (AID 720685)
In short: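 Compound (23 nL) or DMSO pinned into cell-free MEM with 10% FBS; blue fluorescence read at 405/460 nm excitation/emission, expressed as auto-fluorescence equivalency to triamterene.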

[7] = qHTS assay to test for compound auto fluorescence at 535 nm (green) in HepG2 cell free culture (AID 720686)
[8] = qHTS assay to test for compound auto fluorescence at 460 nm (blue) in HepG2 cells (AID 720687)
In short: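 Blue-channel autofluorescence (Ex/Em 405/460 nm, triamterene-equivalent) was measured after 1 hr compound exposure at 37 C, 5% CO2. Cells were HepG2, plated overnight at 37 C in MEM plus 10% FBS.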

[9] = molecular target: Glucocorticoid receptor (Homo sapiens) (UniProt P04150); experiment: qHTS assay to identify small molecule agonists of the glucocorticoid receptor (GR) signaling pathway (AID 720691; active = well fitted activation curve with a large enough effect in the signal ratio in the repeat runs, not every such curve was filed as active; inconclusive = weak or mixed curves, or effect the other way; inactive = no such curve, though single readings can be large or run the other way; the % refers to the signal ratio; also: potency is read from the fitted curve at half-maximal effect); conditions: GR-bla HeLa, beta-lactamase reporter ratio, 18 h; activation: at 62.4 µM (top of the series)
In short: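 GR-bla HeLa cells (beta-lactamase reporter under glucocorticoid response element) were plated 4 h at 37 C/5% CO2, given compounds in DMSO, and incubated 18 h at 37 C. LiveBLAzer B/G FRET substrate was added for 2 h at room temperature, then fluorescence intensity read.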

[10] = qHTS assay to identify small molecule antagonists of the glucocorticoid receptor (GR) signaling pathway - cell viability counter screen (AID 720693); also: nearly all actives have a fitted effect of over 55% in size
[11] = qHTS assay for identifying genotoxic compounds that show differential cytotoxicity against isogenic chicken DT40 cell lines with known DNA damage response pathways - wild type cell line (AID 743012); also: nearly all actives have a fitted effect of over 60% in size; also: potency is read from the fitted curve at half-maximal effect
In short: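 Parental DNA repair-proficient DT40 cells, 300 per well, were pre-incubated ~0.5 h at 37 C/5% CO2, pin-dosed with compounds in DMSO, then incubated 40 h. Viability was read as CellTiter-Glo luminescence after 30 min at room temperature.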

[12] = qHTS assay for identifying genotoxic compounds that show differential cytotoxicity against isogenic chicken DT40 cell lines with known DNA damage response pathways - Rev3 mutant cell line (AID 743014); also: nearly all actives have a fitted effect of over 55% in size; also: potency is read from the fitted curve at half-maximal effect
[13] = qHTS assay for identifying genotoxic compounds that show differential cytotoxicity against isogenic chicken DT40 cell lines with known DNA damage response pathways - Rad54/Ku70 mutant cell line (AID 743015); also: nearly all actives have a fitted effect of over 60% in size; also: potency is read from the fitted curve at half-maximal effect
[14] = qHTS assay to identify small molecule antagonists of the androgen receptor (AR) signaling pathway - cell viability counter screen (AID 743033; also: nearly all actives have a fitted effect of over 45% in size)
[15] = molecular target: Glucocorticoid receptor (Homo sapiens) (UniProt P04150); experiment: qHTS assay to identify small molecule antagonists of the glucocorticoid receptor (GR) signaling pathway (AID 720692; active = well fitted inhibition curve with a large enough effect in the signal ratio in the repeat runs, not every such curve was filed as active; inconclusive = weak or mixed curves, or effect the other way; inactive = no such curve, though single readings can be large or run the other way; the % refers to the signal ratio; also: potency is read from the fitted curve at half-maximal effect)
In short: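 GR-bla HeLa cells (beta-lactamase reporter under glucocorticoid response element) were pre-plated 4 h at 37 C, treated with compounds plus 5 nM dexamethasone (final) for 18 h, then read by LiveBLAzer B/G FRET fluorescence after 2 h.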

[16] = molecular target: Androgen receptor (Homo sapiens) (UniProt P10275); experiment: qHTS assay to identify small molecule agonists of the androgen receptor (AR) signaling pathway (AID 743036; active = well fitted activation curve with a large enough effect in the signal ratio in the repeat runs, with a control signal flat, not every such curve was filed as active; inconclusive = weak or mixed curves, or effect the other way; inactive = no such curve, though single readings can be large or run the other way; the % refers to the signal ratio; also: potency is read from the fitted curve at half-maximal effect)
In short: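 Activation was read as beta-lactamase FRET signal from LiveBLAzer B/G substrate, added for 2 h at room temperature. Before that, GeneBLAzer AR-UAS-bla GripTite (HEK293) cells had 16 h compound exposure at 37C.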

[17] = molecular target: Androgen receptor (Homo sapiens) (UniProt P10275); experiment: qHTS assay to identify small molecule agonists of the androgen receptor (AR) signaling pathway using the MDA cell line (AID 743040; also: nearly all actives have a fitted effect of over 20% in size; also: potency is read from the fitted curve at half-maximal effect)
In short: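 Cells plated, 5 h at 37C/0% CO2; compound or DMSO pinned; 16 h at 37C; ONE-Glo added; luminescence measured after 30 min at room temperature. Reporter line: MDA-kb2 with MMTV-luciferase responsive to AR and GR.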

[18] = qHTS assay to identify small molecule antagonists of the androgen receptor (AR) signaling pathway using the MDA cell line - cell viability counter screen (AID 743041; also: nearly all actives have a fitted effect of over 45% in size)
In short: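 Cells were plated at 3,000 per well and left 5 h. Compounds in DMSO were then pinned in, followed by R1881. After 16 h at 37C, CellTiter-Fluor fluorescence gave viability.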

[19] = molecular target: Androgen receptor (Homo sapiens) (UniProt P10275); experiment: qHTS assay to identify small molecule antagonists of the androgen receptor (AR) signaling pathway (AID 743035; active = well fitted inhibition curve with a large enough effect in the signal ratio in the repeat runs, not every such curve was filed as active; inconclusive = weak or mixed curves, or effect the other way; inactive = no such curve, though single readings can be large or run the other way; the % refers to the signal ratio; also: potency is read from the fitted curve at half-maximal effect)
In short: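 HEK293 cells stably carrying a UAS-driven beta-lactamase reporter (AR-UAS-bla GripTite) were plated for 4 h at 37C, then given compound and the agonist R1881 and incubated 16 h. Reporter activity was read by LiveBLAzer B/G FRET fluorescence after 2 h at room temperature.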

[20] = molecular target: Androgen receptor (Homo sapiens) (UniProt P10275); experiment: qHTS assay to identify small molecule antagonists of the androgen receptor (AR) signaling pathway using the MDA cell line (AID 743042; also: nearly all actives have a fitted effect of over 55% in size)
In short: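 Antagonist mode: compounds plus R1881 agonist added to MDA-kb2 AR-luc cells, incubated 16 h at 37C. Luciferase reporter luminescence quantified, with multiplexed CellTiter-Fluor readout for cell viability.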

Sequence of Glucocorticoid receptor (Homo sapiens) (P04150 whole entry, looked up): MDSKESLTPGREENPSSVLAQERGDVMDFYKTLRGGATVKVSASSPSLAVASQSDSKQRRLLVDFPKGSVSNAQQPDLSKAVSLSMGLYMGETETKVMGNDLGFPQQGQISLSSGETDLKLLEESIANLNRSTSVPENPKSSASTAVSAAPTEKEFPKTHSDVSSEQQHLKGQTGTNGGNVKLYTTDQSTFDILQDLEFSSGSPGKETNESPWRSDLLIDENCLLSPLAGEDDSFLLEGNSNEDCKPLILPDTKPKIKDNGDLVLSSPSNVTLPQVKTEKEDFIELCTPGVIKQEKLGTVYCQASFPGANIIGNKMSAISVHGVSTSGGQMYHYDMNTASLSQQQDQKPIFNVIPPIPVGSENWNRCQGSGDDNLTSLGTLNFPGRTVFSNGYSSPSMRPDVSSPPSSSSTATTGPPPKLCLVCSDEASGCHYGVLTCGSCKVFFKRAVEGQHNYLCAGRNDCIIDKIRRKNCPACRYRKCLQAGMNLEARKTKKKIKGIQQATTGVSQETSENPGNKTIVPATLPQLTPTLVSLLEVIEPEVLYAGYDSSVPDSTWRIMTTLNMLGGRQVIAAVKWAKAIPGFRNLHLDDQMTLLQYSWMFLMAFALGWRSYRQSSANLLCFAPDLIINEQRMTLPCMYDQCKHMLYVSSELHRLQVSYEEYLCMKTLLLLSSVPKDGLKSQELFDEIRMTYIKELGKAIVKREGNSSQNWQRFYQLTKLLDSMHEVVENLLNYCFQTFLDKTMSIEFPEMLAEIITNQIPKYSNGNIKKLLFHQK
Sequence of Androgen receptor (Homo sapiens) (P10275 whole entry, looked up): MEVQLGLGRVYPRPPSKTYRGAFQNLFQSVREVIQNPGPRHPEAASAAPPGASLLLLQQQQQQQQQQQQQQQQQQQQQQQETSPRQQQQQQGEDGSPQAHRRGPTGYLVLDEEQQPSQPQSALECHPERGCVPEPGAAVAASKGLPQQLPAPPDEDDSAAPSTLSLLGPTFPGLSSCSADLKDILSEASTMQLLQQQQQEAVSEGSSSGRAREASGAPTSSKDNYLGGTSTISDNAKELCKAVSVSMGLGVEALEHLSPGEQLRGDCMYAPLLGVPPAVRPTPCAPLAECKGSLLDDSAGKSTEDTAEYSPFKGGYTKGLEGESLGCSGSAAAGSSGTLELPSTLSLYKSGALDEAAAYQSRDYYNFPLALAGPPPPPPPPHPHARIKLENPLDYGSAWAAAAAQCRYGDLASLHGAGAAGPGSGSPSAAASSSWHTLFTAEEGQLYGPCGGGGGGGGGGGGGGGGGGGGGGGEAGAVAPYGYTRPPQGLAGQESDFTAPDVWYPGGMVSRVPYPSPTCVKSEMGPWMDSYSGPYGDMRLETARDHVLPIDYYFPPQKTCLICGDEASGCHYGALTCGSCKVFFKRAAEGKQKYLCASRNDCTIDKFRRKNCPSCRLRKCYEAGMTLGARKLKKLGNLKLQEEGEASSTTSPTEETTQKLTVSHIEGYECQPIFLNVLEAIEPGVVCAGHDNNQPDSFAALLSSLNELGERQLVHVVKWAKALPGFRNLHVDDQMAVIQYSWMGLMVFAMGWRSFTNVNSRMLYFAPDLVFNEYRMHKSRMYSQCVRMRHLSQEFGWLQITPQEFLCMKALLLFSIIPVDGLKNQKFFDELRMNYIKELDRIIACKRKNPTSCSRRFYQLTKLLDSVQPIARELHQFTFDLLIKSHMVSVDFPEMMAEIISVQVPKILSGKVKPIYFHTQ

| Structure (SMILES) | Potency [1] | Potency [2] | Potency [3] | Potency [4] | Potency [5] | outcome [6] | Potency [7] | outcome [8] | Potency [9] | Potency [10] | Potency [11] | Potency [12] | Potency [13] | Potency [14] | Potency [15] | Potency [16] | Potency [17] | Potency [18] | Potency [19] | Potency [20] |
| --- | --- | --- | --- | --- | --- | --- | --- | --- | --- | --- | --- | --- | --- | --- | --- | --- | --- | --- | --- | --- |
| CC(C)(C)C1(O)CCN2CC3c4ccccc4CCc4cccc(c43)C2C1 (stereo not drawn) | inactive | inactive | inactive | inactive | inactive | inactive | inactive | inactive | inactive | inactive | 9.44 µM (active) | 11.9 µM (active) | 11.9 µM (active) | inactive |  |  |  |  |  |  |
| CCC(=O)Oc1ccc2c(c1)CC[C@@H]1[C@@H]2CC[C@]2(C)[C@@H](OC(=O)CC)CC[C@@H]12 | inactive | inactive | inactive | inactive | inactive | inactive | inactive | inactive | inactive | inactive |  |  |  |  | 4.25 µM (active) | 2.39 µM (active) | 1.19 µM (active) | inactive |  |  |
| CCCCCCCCCCCCCCCC(=O)O[C@@H]1CC(C)=C(/C=C/C(C)=C/C=C/C(C)=C/C=C/C=C(C)/C=C/C=C(C)/C=C/C2=C(C)C[C@@H](OC(=O)CCCCCCCCCCCCCCC)CC2(C)C)C(C)(C)C1 | inactive | inactive | inactive | inactive | inactive | inactive | inactive | inactive | inactive |  | inactive |  | inactive | inactive | 12 µM (active) |  |  | inactive |  |  |
| CN[C@H]1CCc2cc(OC)c(OC)c(OC)c2-c2ccc(OC)c(=O)cc21 | inactive | inactive | inactive | inactive | inactive | inactive | inactive | inactive | inactive | inactive | 0.0473 µM (active) | 0.0531 µM (active) | 0.0531 µM (active) | inactive |  |  | inactive | inactive | 0.0601 µM (active) | inactive |
| CC1(C)N=C(N)N=C(N)N1c1ccc(Cl)cc1 | inactive | inactive | inactive | inactive | inactive | inactive | inactive | inactive | inactive | inactive | 0.422 µM (active) | 0.422 µM (active) | 1.19 µM (active) |  |  |  |  | inactive |  |  |
| N#Cc1ccc2c(c1)N(CCCN1CCC(O)CC1)c1ccccc1S2 | inactive | inactive | inactive | inactive | inactive | inactive | inactive | inactive | inactive | inactive | 18.8 µM (active) | 26.6 µM (active) | 21.1 µM (active) |  |  |  | inactive |  |  |  |
| CCC[C@@]1(CCc2ccccc2)CC(O)=C([C@H](CC)c2cccc(NS(=O)(=O)c3ccc(C(F)(F)F)cn3)c2)C(=O)O1 | inactive | inactive | inactive | inactive | inactive | inactive | inactive | inactive | inactive | inactive | inactive | inactive | inactive | inactive |  |  |  | inactive |  |  |
| COc1ccc(CC2c3cc(OC)c(OC)cc3CC[N+]2(C)CCC(=O)OCCCCCOC(=O)CC[N+]2(C)CCc3cc(OC)c(OC)cc3C2Cc2ccc(OC)c(OC)c2)cc1OC (stereo not drawn) | inactive | inactive | inactive | inactive | inactive | inactive | inactive | inactive | 1.29 µM [inconclusive] (active) | inactive | inactive | inactive | inactive | inactive |  |  |  | inactive |  |  |
